Results: paper PMC5540273 (PLoS ONE, 2017)
“And” between values parts separate entries of the source, which are not always exact repeats. Identical values can stand only once. Like-named read-outs stand apart in the source and are kept apart here.

Tests used:
[1] = system: CAMK2D; settings: concentration: 1 μM, replicates: in singlicate; n = 1
[2] = system: CAMK2G; settings: concentration: 1 μM, replicates: in singlicate, n = 1
[3] = system: CAMK4; settings: concentration: 1 μM, replicates: in singlicate; n = 1
[4] = system: CAMKK1; settings: concentration: 1 μM, replicates: in singlicate; n = 1
[5] = system: CAMKK2; settings: concentration: 1 μM, replicates: in singlicate; n = 1
[6] = system: CASK; settings: concentration: 1 μM, replicates: in singlicate; n = 1
[7] = system: T1, CDC2L1; settings: concentration: 1 μM, replicates: in singlicate; n = 1
T1 construct: gene CDK11B

[8] = system: CDC2L2; settings: concentration: 1 μM, replicates: in singlicate, n = 1
[9] = system: T2, CDC2L5; settings: concentration: 1 μM, replicates: in singlicate, n = 1
T2 construct: gene CDK13

[10] = system: T3, CDK11; settings: concentration: 1 μM, replicates: in singlicate, n = 1
T3 construct: gene CDK19

[11] = system: CDK2; settings: concentration: 1 μM, replicates: in singlicate; n = 1
[12] = system: CDK3; settings: concentration: 1 μM, replicates: in singlicate, n = 1
[13] = system: CDK4-cyclinD1; settings: concentration: 1 μM, replicates: in singlicate; n = 1
[14] = system: CDK4-cyclinD3; settings: concentration: 1 μM, replicates: in singlicate; n = 1
[15] = system: CDK4; settings: concentration: 1 μM, replicates: in singlicate, n = 1
[16] = system: CDK5; settings: concentration: 1 μM, replicates: in singlicate; n = 1
[17] = system: CDK7; settings: concentration: 1 μM, replicates: in singlicate, n = 1
[18] = system: CDK8; settings: concentration: 1 μM, replicates: in singlicate, n = 1
[19] = system: CDK9; settings: concentration: 1 μM, replicates: in singlicate; n = 1
[20] = system: CDKL1; settings: concentration: 1 μM, replicates: in singlicate, n = 1
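Note: KINOMEscan kinase panel screen.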

SMILES: O=C(Nc1ccccc1)Nc1ccc(Oc2ccc3nccn3n2)cc1
- %Inh [1]: 0%
- %Inh [2]: 14%
- %Inh [3]: 29%
- %Inh [4]: 0%
- %Inh [5]: 14%
- %Inh [6]: 7%
- %Inh [7]: 0%
- %Inh [8]: 8%
- %Inh [9]: 0%
- %Inh [10]: 0%
- %Inh [11]: 0%
- %Inh [12]: 1%
- %Inh [13]: 0%
- %Inh [14]: 0%
- %Inh [15]: 0%
- %Inh [16]: 0%
- %Inh [17]: 0%
- %Inh [18]: 23%
- %Inh [19]: 0%
- %Inh [20]: 36%

SMILES: CC(C)(C)c1ccc(-n2cnc3c(N)ncnc32)cc1 [SKF-97263]
- %Inh [1]: 2%
- %Inh [2]: 0%
- %Inh [3]: 0%
- %Inh [4]: 0%
- %Inh [5]: 0%
- %Inh [6]: 12%
- %Inh [7]: 0%
- %Inh [8]: 0%
- %Inh [9]: 0%
- %Inh [10]: 10%
- %Inh [11]: 0%
- %Inh [12]: 3%
- %Inh [13]: 0%
- %Inh [14]: 0%
- %Inh [15]: 0%
- %Inh [16]: 0%
- %Inh [17]: 0%
- %Inh [18]: 0%
- %Inh [19]: 0%
- %Inh [20]: 0%

SMILES: COc1ccc(NC(=O)Nc2ccc(C)c(-c3ccc(C(=O)Nc4ccncc4)cc3)c2)cc1 [GSK1398475]
- %Inh [1]: 0%
- %Inh [2]: 22%
- %Inh [3]: 0%
- %Inh [4]: 3%
- %Inh [5]: 20%
- %Inh [6]: 0%
- %Inh [7]: 0%
- %Inh [8]: 34%
- %Inh [9]: 0%
- %Inh [10]: 4%
- %Inh [11]: 0%
- %Inh [12]: 0%
- %Inh [13]: 0%
- %Inh [14]: 9%
- %Inh [15]: 7%
- %Inh [16]: 0%
- %Inh [17]: 0%
- %Inh [18]: 40%
- %Inh [19]: 0%
- %Inh [20]: 1%

SMILES: NC(=O)c1sc(-n2cnc3ccccc32)cc1OCc1ccccc1F [GSK1024306]
- %Inh [1]: 0%
- %Inh [2]: 14%
- %Inh [3]: 0%
- %Inh [4]: 0%
- %Inh [5]: 10%
- %Inh [6]: 49%
- %Inh [7]: 0%
- %Inh [8]: 0%
- %Inh [9]: 0%
- %Inh [10]: 8%
- %Inh [11]: 0%
- %Inh [12]: 0%
- %Inh [13]: 0%
- %Inh [14]: 0%
- %Inh [15]: 33%
- %Inh [16]: 0%
- %Inh [17]: 0%
- %Inh [18]: 37%
- %Inh [19]: 0%
- %Inh [20]: 10%

SMILES: Cn1ccc2ncnc(Oc3ccc(NC(=O)Nc4cccnc4)c(Cl)c3)c21
- %Inh [1]: 19%
- %Inh [2]: 19%
- %Inh [3]: 0%
- %Inh [4]: 20%
- %Inh [5]: 11%
- %Inh [6]: 0%
- %Inh [7]: 9%
- %Inh [8]: 0%
- %Inh [9]: 10%
- %Inh [10]: 0%
- %Inh [11]: 0%
- %Inh [12]: 0%
- %Inh [13]: 0%
- %Inh [14]: 0%
- %Inh [15]: 0%
- %Inh [16]: 4%
- %Inh [17]: 7%
- %Inh [18]: 0%
- %Inh [19]: 2%
- %Inh [20]: 8%

SMILES: COc1ccc(-c2nc3n(c2-c2ccncc2)CCC3)cc1 [SKF-104493]
- %Inh [1]: 0%
- %Inh ([2]; 1 µM): 0% and 2%
- %Inh [3]: 0%
- %Inh [4]: 0%
- %Inh [5]: 0%
- %Inh [6]: 0%
- %Inh [7]: 0%
- %Inh ([8]; 1 µM): 6% and 13%
- %Inh ([9]; 1 µM): 18% and 0%
- %Inh ([10]; 1 µM): 5% and 7%
- %Inh [11]: 0%
- %Inh ([12]; 1 µM): 0% and 4%
- %Inh [13]: 0%
- %Inh [14]: 0%
- %Inh ([15]; 1 µM): 44% and 0%
- %Inh [16]: 0%
- %Inh ([17]; 1 µM): 15% and 6%
- %Inh ([18]; 1 µM): 5% and 9%
- %Inh [19]: 0%
- %Inh ([20]; 1 µM): 11% and 6%

SMILES: Nc1nccc2scc(-c3ccc4c(c3)CCN4C(=O)Cc3cc(F)ccc3F)c12 [GSK2587663]
- %Inh [1]: 9%
- %Inh [2]: 23%
- %Inh [3]: 0%
- %Inh [4]: 5%
- %Inh [5]: 9%
- %Inh [6]: 22%
- %Inh [7]: 0%
- %Inh [8]: 6%
- %Inh [9]: 0%
- %Inh [10]: 61%
- %Inh [11]: 0%
- %Inh [12]: 18%
- %Inh [13]: 0%
- %Inh [14]: 0%
- %Inh [15]: 0%
- %Inh [16]: 0%
- %Inh [17]: 0%
- %Inh [18]: 61%
- %Inh [19]: 0%
- %Inh [20]: 23%

SMILES: CS(=O)(=O)CCNCc1ccc(-c2ccc3ncnc(Nc4ccc(OCc5ccccc5)c(Cl)c4)c3c2)o1.Cl [GW574783]
- %Inh [1]: 4%
- %Inh [2]: 11%
- %Inh [3]: 0%
- %Inh [4]: 0%
- %Inh [5]: 0%
- %Inh [6]: 3%
- %Inh [7]: 0%
- %Inh [8]: 0%
- %Inh [9]: 0%
- %Inh [10]: 15%
- %Inh [11]: 5%
- %Inh [12]: 10%
- %Inh [13]: 21%
- %Inh [14]: 0%
- %Inh [15]: 0%
- %Inh [16]: 0%
- %Inh [17]: 0%
- %Inh [18]: 43%
- %Inh [19]: 0%
- %Inh [20]: 0%

SMILES: Cl.Cl.c1ccc(-c2cc3ccncc3cc2OC2CCNCC2)cc1 [GSK1122999]
- %Inh [1]: 26%
- %Inh [2]: 20%
- %Inh [3]: 43%
- %Inh [4]: 0%
- %Inh [5]: 30%
- %Inh [6]: 16%
- %Inh [7]: 15%
- %Inh [8]: 5%
- %Inh [9]: 0%
- %Inh [10]: 12%
- %Inh [11]: 0%
- %Inh [12]: 10%
- %Inh [13]: 0%
- %Inh [14]: 0%
- %Inh [15]: 11%
- %Inh [16]: 0%
- %Inh [17]: 0%
- %Inh [18]: 15%
- %Inh [19]: 2%
- %Inh [20]: 10%

SMILES: OCCOCCn1ccc2ncnc(Nc3ccc(Oc4cccc(Cl)c4)c(Cl)c3)c21
- %Inh [1]: 0%
- %Inh [2]: 0%
- %Inh [3]: 0%
- %Inh [4]: 0%
- %Inh [5]: 0%
- %Inh [6]: 0%
- %Inh [7]: 0%
- %Inh [8]: 0%
- %Inh [9]: 0%
- %Inh [10]: 0%
- %Inh [11]: 0%
- %Inh [12]: 0%
- %Inh [13]: 0%
- %Inh [14]: 0%
- %Inh [15]: 0%
- %Inh [16]: 0%
- %Inh [17]: 0%
- %Inh [18]: 0%
- %Inh [19]: 0%
- %Inh [20]: 0%

SMILES: CCCc1ccc(S(=O)(=O)NC2CCN(c3ccnc(Nc4ccc(OC)cc4)n3)C2)cc1 (stereo not shown) [GSK1379737]
- %Inh [1]: 4%
- %Inh [2]: 4%
- %Inh [3]: 0%
- %Inh [4]: 0%
- %Inh [5]: 0%
- %Inh [6]: 22%
- %Inh [7]: 0%
- %Inh [8]: 0%
- %Inh [9]: 0%
- %Inh [10]: 17%
- %Inh [11]: 0%
- %Inh [12]: 16%
- %Inh [13]: 25%
- %Inh [14]: 0%
- %Inh [15]: 37%
- %Inh [16]: 0%
- %Inh [17]: 0%
- %Inh [18]: 50%
- %Inh [19]: 0%
- %Inh [20]: 6%
